According to PubChem BioAssay AID2685 (National Center for Advancing Translational Sciences (NCATS), 2010):
The campaign covered roughly 320,000 compounds. About 2,100 (0.66%) were called active. Not shown: some 53% with an inconclusive outcome. The call rests on the fitted dose curve; in most records, active means well fitted inhibition curve with a large enough effect in the signal ratio, with a control signal flat (not every such curve was filed as active); inconclusive means small, poorly fitted or top-dose-only effect, or effect the other way, or a change in a side signal; inactive means flat fitted curve, though single readings scatter; the % refers to the signal ratio. The entries come from a sample that favours actives as a whole.
Potency means the concentration at half of the fitted maximal effect.

Assay: qHTS Assay for Lipid Storage Modulators in Drosophila S3 Cells;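 on cell number change: cells counted by Cell Tracker Red CMTPX staining in the red channel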; on lipid storage change, negative = inhibition: on the % scale 0 is the no-effect control and ±100 the full control effect
Settings: BODIPY lipid droplet fluorescence, 18-24 h, cells fed with added oleic acid; cell number change: measured here: cell count max response; series mostly up to 46.1 µM; lipid storage change, negative = inhibition: at the top concentration
Summary of the method: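 Drosophila S3 cells got compounds at several concentrations plus oleic acid (400 uM solution). Laser-scanning cytometry with 488 nm excitation read lipid droplets at 500-530 nm and cells at 575-640 nm. Percent activity was relative to 20 uM Triacsin C.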
With `O=C(COC(=O)c1cccc(S(=O)(=O)N2CCOCC2)c1)Nc1ccc(Cl)cn1` the “lipid storage change, negative = inhibition” value was 23.1% (inactive) and the cell number change was -3.5%.
In the case of `O=C1NCCCC1C(=O)NCCN1C(=O)CCC1=O` (stereo not drawn), the “lipid storage change, negative = inhibition” value is reported as 0.15% (inactive) and the cell number change is reported as -2.23%.
In the case of `COc1cc(/C=C/C(=O)O)cc(S(=O)(=O)NCCO)c1OC`, the “outcome” value is reported as “inactive” and the cell number change is reported as -11.7%.
In the case of `COc1c(Cl)cnn(-c2ccccc2)c1=O`, the “lipid storage change, negative = inhibition” value is reported as 5.58% (inactive) and the cell number change is reported as -2.85%.
In the case of `COc1ccc(C)cc1NC(=O)C1CCC(CNc2c(N3CCOCC3)c(=O)c2=O)CC1` (stereo not drawn), the “lipid storage change, negative = inhibition” value is reported as 9.49% (inactive) and the cell number change is reported as 18.9%.
For `O=C(O)Cc1sc(Nc2cccc3ccccc23)nc1-c1ccccc1`, the Potency was 0.092 µM (active) and the cell number change was 25.4%.
For `COc1cc(C(=O)OCC(=O)N2CCCCC2C)cc(NC(=O)c2cccs2)c1OC` (stereo not drawn), the “outcome” value was “inactive” and the cell number change was 7.36%.
For `COc1ccccc1C(C)NC(=O)c1cc(=O)[nH]c2ccccc12` (stereo not drawn), the “outcome” value was “inactive” and the cell number change was -5.13%.
With `O=C(CSc1ncn[nH]1)c1ccc(OC(F)F)cc1` the “lipid storage change, negative = inhibition” value was 14.1% (inactive) and the cell number change was 6.27%.
With `O=C(NCCNC(=O)c1ccccc1Br)c1ccccc1Br` the “lipid storage change, negative = inhibition” value was 5.24% (inactive) and the cell number change was 13.7%.
In the case of `O=C(Nc1cccnc1)c1ccc2c(c1)C(=O)N(CC1CCCO1)C2=O` (stereo not drawn), the “lipid storage change, negative = inhibition” value is reported as -113% (inactive) and the cell number change is reported as 5.85%.
With `CCN(CC)C(=O)c1oc2ccc(S(=O)(=O)N3CC(C)CC(C)C3)cc2c1C` (stereo not drawn) the Potency was 0.58 µM (active) and the cell number change was 13.1%.
For `CCCS(=O)(=O)c1nc(S(=O)(=O)c2ccc(C)cc2)c(N2CC(C)OC(C)C2)s1` (stereo not drawn), the Potency was 18.4 µM (active) and the cell number change was -24.5%.
In the case of `O=C(CN(C(=O)CCC(=O)Nc1nccs1)c1ccccc1F)NCCc1ccccc1`, the “outcome” value is reported as “inactive” and the cell number change is reported as 18.7%.
In the case of `O=C(c1ccccc1)c1ccc(COC(=O)c2cnccn2)cc1`, the “outcome” value is reported as “inactive”.
With `CCCNC(=O)C1CCN(S(=O)(=O)c2ccc3nc4c(c(C(=O)O)c3c2)CCCCC4)CC1` the “lipid storage change, negative = inhibition” value was 18.1% (inactive) and the cell number change was 4.41%.
In the case of `COc1cc2ccccc2cc1C(=O)NC(=S)Nc1ccc(C(=O)O)cc1`, the Potency is reported as 18.4 µM (active) and the cell number change is reported as -28.9%.
In the case of `O=C(O)CCC(=O)N1N=C(c2ccco2)CC1c1cccs1` (stereo not drawn), the “lipid storage change, negative = inhibition” value is reported as -9.03% (inactive) and the cell number change is reported as -1.36%.
With `CN(CC(=O)Nc1ccc(F)cc1)C(=O)c1ccc(N2C(=O)CCC2=O)cc1` the “lipid storage change, negative = inhibition” value was 14.9% (inactive) and the cell number change was 5.41%.
With `COc1ccc(-n2c(O)c(/C=N/NS(=O)(=O)c3cccc([N+](=O)[O-])c3)c3ccccc3c2=O)cc1OC` the Potency was 16.4 µM (active) and the cell number change was -20.8%.
With `O=C1CN(C(=O)COC(=O)Cc2ccsc2)c2ccccc2N1` the “lipid storage change, negative = inhibition” value was 3.29% (inactive) and the cell number change was 4.09%.
In the case of `CCc1nc2ccc(C(=O)NCc3ccc(C)o3)cc2nc1CC`, the “outcome” value is reported as “inactive” and the cell number change is reported as -3.07%.
For `CCC(CC)C(=O)Nc1nnc(S(=O)(=O)N2CCCc3ccccc32)s1`, the “lipid storage change, negative = inhibition” value was 20.3% (inactive) and the cell number change was -8.08%.
For `COc1ccc(C2=NOC(C(=O)Nc3ccc4c(c3)OCO4)C2)cc1` (stereo not drawn), the “lipid storage change, negative = inhibition” value was -25.4% (inactive) and the cell number change was 14.2%.
With `CC1(C)CC2CC(C)(CN2C(=O)COC(=O)c2ccc(Cl)c(N)c2)C1` (stereo not drawn) the “lipid storage change, negative = inhibition” value was -0.783% (inactive) and the cell number change was 7.11%.
For `COc1ccc2c(c1)C(=O)N(c1ccc(C)cc1)C(=O)C2`, the “lipid storage change, negative = inhibition” value was -3.58% (inactive) and the cell number change was 11.1%.
For `COc1ccc(-c2cc(-c3ccccc3)nc(SCC(=O)Nc3nccs3)c2C#N)cc1`, the “outcome” value was “inactive” and the cell number change was 6.74%.
For `CCOCCCn1c(SCc2nc3ccccc3s2)nc2ccccc2c1=O`, the Potency was 3.66 µM (active) and the cell number change was -21.8%.
With `Cc1nc2ccccn2c1C(=O)c1ccccc1` the “outcome” value was “inactive” and the cell number change was 15.8%.
For `O=C(CS(=O)(=O)c1ccccc1)N1CCCCC1`, the “outcome” value was “inactive” and the cell number change was 17.3%.
With `O=C(OCc1nc(-c2ccccc2Cl)no1)c1ccco1` the “lipid storage change, negative = inhibition” value was 27% (inactive) and the cell number change was 1%.
In the case of `O=[N+]([O-])c1ccc(/C=N/N=C/c2ccc([N+](=O)[O-])o2)o1`, the “lipid storage change, negative = inhibition” value is reported as 13.8% (inactive) and the cell number change is reported as 21.7%.
For `COc1cc(OC)c(/C=N/NC(=O)Cn2nc([N+](=O)[O-])cc2C)c(OC)c1`, the “outcome” value was “inactive”.
For `c1ccc(-c2cn(C[C@H]3CC[C@@H]([C@@H]4CC[C@H](Cn5cc(-c6ccccn6)nn5)O4)O3)nn2)nc1`, the “lipid storage change, negative = inhibition” value was 7.69% (inactive) and the cell number change was 28.2%.
With `COC(=O)c1ccc(NC(=S)NCc2ccco2)cc1` the cell number change was -29.4% and the lipid storage change, negative = inhibition was -4.68% [at 9.22 µM] (inactive).
With `CC(C)(/C=N/O)N(O)C=C1C=CC(=O)C=C1` the “lipid storage change, negative = inhibition” value was 0.34% (inactive) and the cell number change was 1.11%.
For `CN(CC(=O)Nc1cccc(F)c1)C(=O)c1cccc2ccccc12`, the Potency was 5.8 µM (active) and the cell number change was -19.1%.
In the case of `O=C(CSc1nccn1Cc1ccco1)Nc1ccccc1`, the “lipid storage change, negative = inhibition” value is reported as -11.6% (inactive) and the cell number change is reported as 2.09%.
In the case of `O=C(NCc1ccccn1)c1ccc2c(=O)n3nc(Nc4ccccc4)sc3nc2c1`, the Potency is reported as 4.11 µM (active).
In the case of `COc1cc(CO)cc(Br)c1OCC(=O)O`, the Potency is reported as 2.06 µM (active) and the cell number change is reported as 9.61%.
In the case of `Cn1ccs/c1=N\S(=O)(=O)c1ccc(Br)cc1`, the “lipid storage change, negative = inhibition” value is reported as -1.49% (inactive).
For `COc1ccc(C(c2nnnn2C(C)C)N2CCN(C(=O)c3ccco3)CC2)cc1` (stereo not drawn), the Potency was 0.0259 µM (active) and the cell number change was 10.1%.
In the case of `Cn1c(=O)c2c(nc(NCCCO)n2C/C=C/c2ccccc2)n(C)c1=O`, the Potency is reported as 9.2 µM (active) and the cell number change is reported as -27.3%.
For `COC(=O)[C@@H](NC(=O)NCc1cccc(OC)c1)C(C)C`, the “outcome” value was “inactive” and the cell number change was -13.3%.
For `Cc1cccc(C)c1NC(=S)N(CCN(C)C)Cc1cccs1`, the “lipid storage change, negative = inhibition” value was 0.695% (inactive) and the cell number change was -10.3%.
For `Cc1ccc(NC(=S)N2CCN(Cc3ccccc3)CC2)c(C)c1`, the “lipid storage change, negative = inhibition” value was 12.5% (inactive) and the cell number change was 7.65%.
